Assay results from PMC5700166.

How the values were obtained:
[1] = target: T1, GST-Nv-NF-kB (Ser allele) (Nematostella vectensis, UniProt A7UNT2 2-411); test: protein-binding microarray (PBM); PBM: ~300 nM protein, 6 mM HEPES pH 7.8, 80 mM KCl, 0.5 mM EDTA, 0.5 mM EGTA, 6% glycerol, 35 ng/ul poly-dIdC, 1% milk, 1 h, room temperature; Ap Aiptasia and Nv Nematostella (sea anemones) / Co Capsaspora / Aq Amphimedon (sponge) / Dm Drosophila / Hu human; RHD is the Rel homology domain; high values mean tight binding; conditions: dsDNA, one strand shown
T1 sequence: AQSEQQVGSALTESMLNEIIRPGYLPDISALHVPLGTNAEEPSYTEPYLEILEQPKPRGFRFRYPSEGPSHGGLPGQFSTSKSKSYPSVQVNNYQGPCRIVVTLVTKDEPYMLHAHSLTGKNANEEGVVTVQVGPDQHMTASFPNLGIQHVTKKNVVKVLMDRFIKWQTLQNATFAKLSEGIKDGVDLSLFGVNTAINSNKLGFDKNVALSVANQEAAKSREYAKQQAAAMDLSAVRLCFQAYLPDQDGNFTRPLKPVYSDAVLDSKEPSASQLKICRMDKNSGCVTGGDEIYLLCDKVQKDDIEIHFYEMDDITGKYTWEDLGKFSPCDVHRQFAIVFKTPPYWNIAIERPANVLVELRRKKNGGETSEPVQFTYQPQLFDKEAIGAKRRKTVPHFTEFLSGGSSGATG

[2] = target: GST-Hu-p50 (Homo sapiens, UniProt P19838 7-356); test: as above; conditions: dsDNA, one strand shown
Chain of GST-Hu-p50 (P19838 7-356): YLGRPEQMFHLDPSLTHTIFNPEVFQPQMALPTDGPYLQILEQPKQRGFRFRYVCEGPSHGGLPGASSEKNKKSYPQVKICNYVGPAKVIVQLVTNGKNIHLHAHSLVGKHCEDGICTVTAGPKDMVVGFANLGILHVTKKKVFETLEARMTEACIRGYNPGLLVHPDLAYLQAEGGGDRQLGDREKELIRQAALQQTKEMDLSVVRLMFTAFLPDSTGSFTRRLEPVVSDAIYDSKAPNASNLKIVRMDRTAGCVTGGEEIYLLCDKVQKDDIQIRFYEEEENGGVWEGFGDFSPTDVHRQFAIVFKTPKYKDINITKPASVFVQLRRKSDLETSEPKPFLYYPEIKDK

Sequence	binding signal [1] [z-score]	binding signal [2] [z-score]
CCGATTAACATCAGACCTTCCCCTGATGTTAATCGGGTCTTGATTCGCTTGACGCTGCTG	4.59	4.03
CCGATTAACATCAGGGGGATCACTGATGTTAATCGGGTCTTGATTCGCTTGACGCTGCTG	5.27	5.04
CCGATTAACATCAGGGGGGACAATGATGTTAATCGGGTCTTGATTCGCTTGACGCTGCTG	4.45	3.69
CCGATTAACATCACGGGAATCCCTGATGTTAATCGGGTCTTGATTCGCTTGACGCTGCTG	4.38	3.99
CCGATTAACATCAGGAACCTCCCTGATGTTAATCGGGTCTTGATTCGCTTGACGCTGCTG	1.05	1.22
CCGATTAACATCAGGAAATCCCATGATGTTAATCGGGTCTTGATTCGCTTGACGCTGCTG	1.81	3.19
CCGATTAACATCACCTCCGTATCTGATGTTAATCGGGTCTTGATTCGCTTGACGCTGCTG	1.11	1.28
CCGATTAACATCAGATCTTCCCCTGATGTTAATCGGGTCTTGATTCGCTTGACGCTGCTG	6.54	5.04
CCGATTAACATCAAGGTAATTCCTGATGTTAATCGGGTCTTGATTCGCTTGACGCTGCTG	3.37	2.4
CCGATTAACATCATGGTGGGAAATGATGTTAATCGGGTCTTGATTCGCTTGACGCTGCTG	2.25	2.18
CCGATTAACATCAGGGATTTTCATGATGTTAATCGGGTCTTGATTCGCTTGACGCTGCTG	4.23	4.44
CCGATTAACATCACCCTTGCAGGTGATGTTAATCGGGTCTTGATTCGCTTGACGCTGCTG	1.12	2.18
